Source: PubChem
Rows were chosen to be rich in hits. Some 28% of all compounds tested hit in one or more screens of this group.
CYP2C19 inhib: blockers of cytochrome P450 2C19 activity – biochemical, luminescence, ADME assay, primary screen; inhibition, % at 5 µM; 96,000 compounds, 21% hits; CYP2C19 Supersomes, luciferin-H EGE luminescence, 30 min; P33261; AID 778, 2007;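 active = CYP2C19 inhibition above a set limit at 5 µM in the primary screen, cut at about 50% in these data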;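 note: plate controls were negative control wells for no effect and 2.5 mM tranylcypromine positive control for full effect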
hDAT+cocaine: changed hDAT dopamine uptake under cocaine IC80, either direction, primary screen, cocaine antagonist project, cell-based, LLC-PK1 hDAT, [14C]-dopamine uptake, MLSMR. Sodium-dependent dopamine transporter (Homo sapiens), Q01959. LLC-PK1 hDAT cells, [14C]-dopamine uptake with cocaine IC80; actives deviate in either direction. B-score at 10 µM. 110,000 compounds, 1.3% hits. AID 449768, 2010;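 active = Z score or B-score, a plate-position-corrected score, falls beyond the plate's 99.7% confidence bounds, in either direction; inactive = both scores lie inside the 99.7% bounds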;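 note: scored against the spread of the other compound wells on the same plate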
CYP2C9 inhib: blockers of cytochrome P450 2C9 activity – biochemical, luminescence, ADME assay, primary screen; AID 777, 2007; 96,000 compounds, 20% hits; inhibition, % at 5 µM; P11712; CYP2C9 Supersomes, luciferin-H conversion;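 active = blocking of liver enzyme CYP2C9 beyond about 50% at 5 µM, limit read from the data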
Target sequence (P11712 whole entry, looked up): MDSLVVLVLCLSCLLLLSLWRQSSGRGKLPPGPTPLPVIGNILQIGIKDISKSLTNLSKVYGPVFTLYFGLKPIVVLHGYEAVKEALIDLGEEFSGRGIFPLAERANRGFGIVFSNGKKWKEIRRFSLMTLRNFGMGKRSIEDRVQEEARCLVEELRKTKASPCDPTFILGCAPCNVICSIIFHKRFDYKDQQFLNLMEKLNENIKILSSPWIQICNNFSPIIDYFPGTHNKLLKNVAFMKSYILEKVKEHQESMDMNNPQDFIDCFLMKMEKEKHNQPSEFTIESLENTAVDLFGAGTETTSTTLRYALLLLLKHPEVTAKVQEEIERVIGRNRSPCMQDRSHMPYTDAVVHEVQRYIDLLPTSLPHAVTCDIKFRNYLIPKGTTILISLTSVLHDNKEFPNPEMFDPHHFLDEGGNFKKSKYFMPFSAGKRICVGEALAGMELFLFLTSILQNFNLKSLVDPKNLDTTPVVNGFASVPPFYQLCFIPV
CYP2C19 activ: human CYP2C19 activators, primary screen, biochemical, luminescence. recombinant CYP2C19, luciferin-H EGE luminescence; stronger effect = higher value; 0 = fully inhibited enzyme, 1 = untreated enzyme. AID 1025, 2008. 96,000 tested, under 10 active. Cytochrome P450 2C19 (Homo sapiens), P33261. activation factor at 5 µM;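 active = activation factor of at least 2 at 5 µM in the primary screen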;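 note: 0 = wells with 2.5 mM tranylcypromine and 1 = vehicle-only wells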
CYP2C9 activ: human CYP2C9 activators, primary screen, biochemical, luminescence. recombinant CYP2C9, luciferin-H conversion; stronger effect = higher value; factor 1 = untreated enzyme, 0 = blocked. activation factor at 5 µM. 96,000 compounds, 1.4% hits. AID 1024, 2008;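 active = activation factor of 2 or more for CYP2C9 at a 5 µM dose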;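 note: 0 = sulfaphenazole-blocked wells and 1 = vehicle-only wells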
D1 mod: D1 CRE-luciferase signal change, two-sided – cell-based, HEK293 D1, dopamine EC30, D1 allosteric modulator project, primary screen | D(1A) dopamine receptor (Homo sapiens), P21728 | dopamine EC30 potentiation; actives deviate in either direction | B-score at 10 µM | 58,000 compounds, 5.9% hits | AID 641, 2007;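 active = luminescence count or its row- and column-corrected plate score outside the 99.7% band of the plate's sample wells, on either side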
* hit, by the source's call; · = no result shown.

SMILES | CYP2C19 inhib | hDAT+cocaine | CYP2C9 inhib | CYP2C19 activ | CYP2C9 activ | D1 mod
COc1ccc(S(=O)(=O)N2Cc3ccccc3CC2C(=O)Nc2ccc3c(c2)OCO3)cc1 (stereo not drawn) | 85* | -0.58 | 62* | 0.2 | 0.4 | ·
Cc1c(O)ccoc1=O | · | -1.1 | · | · | · | ·
Cc1nc(NC2=NCN(Cc3cccnc3)CN2)nc2c(C)cccc12 | -11 | · | -15 | 1.1 | 1.2 | ·
NCCCC[C@H]1CN=C(N)N1CCC12CC3CC(CC(C3)C1)C2 | · | 0.58 | · | · | · | ·
CCn1c(SCc2nc(-c3ccccc3)no2)nc2ccccc21 | 88* | 1.1 | -2 | 0.1 | 1 | -0.34
O=C(c1ccc(=O)n(Cc2ccccc2)n1)N1CCN(C/C=C/c2ccccc2)CC1 | 69* | 0.9 | 92* | 0.3 | 0.1 | -0.79
COc1ccc(NC(=O)C2CCCO2)cc1OC (stereo not drawn) | -7 | -0.016 | 8 | 1.1 | 0.9 | ·
O=C(c1cccc(F)c1)N1CCN=C1SCc1cccnc1 | 91* | 0.88 | 82* | 0.1 | 0.2 | 0.0098
c1ccc(-c2nn3c(C4CCCCC4)nnc3s2)cc1 | 21 | 0.042 | 38 | 0.8 | 0.6 | ·
O=C(NCc1ccco1)C1CC(c2c(Cl)cccc2Cl)=NO1 (stereo not drawn) | 32 | 0.14 | -134 | 0.7 | 2.3* | ·
O=C(C1CCCN(S(=O)(=O)c2ccc(Br)s2)C1)N1CCCCCC1 (stereo not drawn) | 63* | -0.03 | 12 | 0.4 | 0.9 | -0.2
COc1cccc(-n2c(SC)nnc2-c2c[nH]c3ccccc23)c1 | 62* | -0.41 | 34 | 0.4 | 0.7 | 0.44
COc1ccc(NC(=O)N2CCC(c3ccccc3)C2)c(OC)c1 (stereo not drawn) | 85* | 0.79 | -109 | 0.1 | 2.1* | -0.035
O=C1c2ccccc2C(=O)N1CCCc1nc(-c2ccncc2)no1 | 41 | 0.25 | 43 | 0.6 | 0.6 | ·
COCOc1ccc(C2CC(=O)c3c(OCOC)cc(OCOC)cc3O2)cc1 (stereo not drawn) | · | 1.2 | · | · | · | ·
CC1=C(C(=O)Nc2ccccc2)C(c2sccc2C)n2nnnc2N1 (stereo not drawn) | 21 | -0.47 | 2 | 0.8 | 1 | ·
O=C(C1CCC1)N1CCc2cc(S(=O)(=O)N3CCc4ccccc4C3)ccc21 | · | -0.63 | · | · | · | 1.9
CSc1ccccc1N=Cc1nc(-c2ccccc2)oc1O | 68* | 1.7 | 7 | 0.3 | 0.9 | -1.3
CC(C)(C)c1ccc(C(=O)N2CCC(=O)N(C(CO)Cc3ccccc3)CC2)cc1 (stereo not drawn) | · | 0.021 | · | · | · | ·
C/C(CC(O)c1ccc2ccccc2n1)=N/O (stereo not drawn) | 1 | 0.76 | 8 | 1 | 0.9 | ·
O=C(NCc1ccncc1)c1c(F)c(F)c(F)c(F)c1F | 24 | -0.59 | 67* | 0.8 | 0.3 | 0.005
O=C(O)C1CC(O)CN1C(=O)c1ccco1 (stereo not drawn) | -2 | 0.047 | -20 | 1 | 1.2 | ·
O=C(NCC1CCCO1)c1ccc(CS(=O)(=O)Cc2ccc(F)cc2)o1 (stereo not drawn) | 5 | 1 | 31 | 0.9 | 0.7 | 0.23
CCn1c(SCC(=O)N2CCOCC2)nc2sc3c(c2c1=O)CCCC3 | 38 | -0.39 | 66* | 0.6 | 0.3 | ·
O=C(CC(C(=O)N1CCc2ccccc21)n1ccnc1)NCc1ccccc1 (stereo not drawn) | 100* | 0.28 | 73* | 0 | 0.3 | ·
SMILES | CYP2C19 inhib | hDAT+cocaine | CYP2C9 inhib | CYP2C19 activ | CYP2C9 activ | D1 mod
Cc1cc(C)c(C)c(S(=O)(=O)NCc2ccc(C(=O)N3CCCCC3)cc2)c1C | · | -0.25 | · | · | · | ·
CCOC(=O)N1CCN(S(=O)(=O)c2ccc(OCC)cc2)CC1 | 76* | 0.52 | 35 | 0.2 | 0.6 | ·
CC(C)CC1C(C#N)=C(N)Oc2n[nH]c(-c3ccccc3)c21 (stereo not drawn) | · | -0.01 | · | · | · | ·
CCCn1c(N2CCC(Cc3ccccc3)CC2)nc2c1c(=O)[nH]c(=O)n2C | 83* | -0.22 | 57* | 0.2 | 0.4 | 0.35
CCCCCCCC(=O)N/N=C/c1cccnc1 | 39 | 0.62 | 27 | 0.6 | 0.7 | ·
CCC(=O)N1CCN(C(=O)CC)C1c1ccccc1 | 5 | -0.87 | -1 | 0.9 | 1 | 0.21
